# Inconclusive results are not listed. Activity calls are given as the source filed them. The calls were made as follows, unless noted: active = hit-call score of the fitted dose curve at least 0.9, where 1 is the maximum; inactive = score below 0.9.
# Key:
# PGR (gene 5241) [1] = biological target: PGR (gene 5241) (UniProt P06401); assay: TOX21_PR_BLA_Followup_Antagonist_ratio: Tox21 HEK293 Progesterone Receptor (PR) Antagonism Beta-lactamase Follow-Up Assay, Ratio (AID 2283934; active = hit-call score of the fitted dose curve at least 0.9, where 1 is the maximum;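 also: PR-UAS-bla HEK293T cells stimulated with 1 nM R5020 agonist for 16 hr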)
# Procedure, shortened: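 Cells are plated, rested 6 hr, then dosed with test compound in DMSO and challenged with 1 nM promegestone. After 16 hr incubation, substrate loading for 2 h at room temperature precedes fluorescence reading; viability is measured in the same wells.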
# [2] = TOX21_PR_BLA_Followup_Agonist_viability: Viability Assessment in the Tox21 HEK293 Progesterone Receptor (PR) Agonism Beta-lactamase Follow-Up Assay (AID 2283935; active = hit-call score of the fitted dose curve at least 0.9, where 1 is the maximum;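 also: signal loss means lower viability so actives are cytotoxic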)
# Procedure, shortened: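 Cells were plated in medium with 2% charcoal-stripped FBS and rested 6 hr. Compounds in DMSO were then added for 16 hr at 37C, followed by the FRET substrate step and CellTiter-Glo luminescence after 30 min.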
# [3] = TOX21_PR_BLA_Followup_Antagonist_viability: Viability Assessment in the Tox21 HEK293 Progesterone Receptor (PR) Antagonism Beta-lactamase Follow-Up Assay (AID 2283936; active = hit-call score of the fitted dose curve at least 0.9, where 1 is the maximum;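 also: cells exposed to compound with R5020 agonist for 16 h; hits lower the luminescence signal meaning cytotoxicity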)
# Procedure, shortened: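 PR-UAS-bla HEK293T cells in medium with 2% charcoal-stripped FBS were treated with compounds plus R5020 for 16 hr at 37C. After the beta-lactamase read, CellTiter-Glo was added to the same wells and luminescence read after 30 min at room temperature.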
# PGR (gene 5241) [4] = biological target: PGR (gene 5241) (UniProt P06401); assay: TOX21_PR_LUC_Followup_Antagonist: Tox21 HEK293 Progesterone Receptor (PR) Antagonism Luciferase Follow-Up Assay (AID 2283938; active = hit-call score of the fitted dose curve at least 0.9, where 1 is the maximum;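 also: curve fitted upward as signal gain over DMSO baseline despite antagonist label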)
# Procedure, shortened: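 Luminescence from ONE-Glo reagent, measured after 30 min at room temperature, served as readout. Cells (HEK293 carrying PR-A-luc) had been treated 16 h at 37C with DMSO-dissolved compounds. Activity was fitted against DMSO controls.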
# [5] = CCTE_Harrill_HTTr_Viability_DMEM_6hr: (Pilot) CCTE's 6-hour Cell Viability Assessment for the High-Throughput Transcriptomics (HTTr) Platform, in MCF-7 cells cultured in DMEM + 10% fetal bovine serum, Harrill Lab (AID 2283973)
# Procedure, shortened: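 Propidium iodide uptake imaged by high-content analysis after six hours of chemical treatment in an eight-concentration series. Cells: MCF-7 grown in DMEM with 10% fetal bovine serum; DMSO as baseline.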
# [6] = CCTE_Harrill_HTTr_Viability_DMEM_12hr: (Pilot) CCTE's 12-hour Cell Viability Assessment for the High-Throughput Transcriptomics (HTTr) Platform, in MCF-7 cells cultured in DMEM + 10% fetal bovine serum, Harrill Lab (AID 2283974)
# Procedure, shortened: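 Propidium iodide dye exclusion imaged by high-content microscopy after 12 h chemical exposure (eight concentrations) of MCF-7 cells grown in DMEM plus 10% FBS; values fitted in both directions relative to DMSO.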
# [7] = CCTE_Harrill_HTTr_Viability_DMEM_24hr: (Pilot) CCTE's 24-hour Cell Viability Assessment for the High-Throughput Transcriptomics (HTTr) Platform, in MCF-7 cells cultured in DMEM + 10% fetal bovine serum, Harrill Lab (AID 2283975)
# Procedure, shortened: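 Pilot study: propidium iodide dye exclusion, imaged by high content microscopy, after 24 h compound exposure (eight concentrations) in MCF-7 cultured in DMEM + 10% fetal bovine serum; DMSO served as negative control and baseline.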
# [8] = CCTE_Harrill_HTTr_Viability_PRF_DMEM_6hr: (Pilot) CCTE's 6-hour Cell Viability Assessment for the High-Throughput Transcriptomics (HTTr) Platform, in MCF-7 cells cultured phenol red-free DMEM + 10% charcoal-stripped fetal bovine serum, Harrill Lab (AID 2283976)
# Procedure, shortened: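 Membrane integrity by high-content imaging of propidium iodide uptake, six hours after dosing with eight concentrations. Cells: MCF-7 grown in phenol red-free DMEM plus 10% charcoal-stripped serum; DMSO serves as baseline for bidirectional fits.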
# [9] = CCTE_Harrill_HTTr_Viability_PRF_DMEM_12hr: (Pilot) CCTE's 12-hour Cell Viability Assessment for the High-Throughput Transcriptomics (HTTr) Platform, in MCF-7 cells cultured in phenol red-free DMEM + 10% charcoal-stripped fetal bovine serum, Harrill Lab (AID 2283977)
# Procedure, shortened: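 Membrane integrity was scored via propidium iodide dye exclusion imaging, fitted in both directions relative to DMSO. Compounds ran as eight-point dilutions for 12 hours on MCF-7 grown in phenol red-free DMEM plus 10% charcoal-stripped serum.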
# [10] = CCTE_Harrill_HTTr_Viability_PRF_DMEM_24hr: (Pilot) CCTE's 24-hour Cell Viability Assessment for the High-Throughput Transcriptomics (HTTr) Platform, in MCF-7 cells cultured in phenol red-free DMEM + 10% charcoal-stripped fetal bovine serum, Harrill Lab (AID 2283980)
# Procedure, shortened: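 Propidium iodide exclusion imaged at 24 h after dosing scores viability; cells were MCF-7 grown in phenol red-free DMEM plus 10% charcoal-stripped serum, tested in eight concentrations, fitted in both directions against DMSO.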
# [11] = CCTE_Harrill_HTTr_Apoptosis_DMEM_6hr: (Pilot) CCTE's 6-hour Apoptosis Assessment for the High-Throughput Transcriptomics (HTTr) Platform, in MCF-7 cells cultured in DMEM + 10% fetal bovine serum, Harrill Lab (AID 2283981)
# Procedure, shortened: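 MCF-7 cells grown in DMEM + 10% FBS were exposed for 6 hours to an eight-point dilution series. CellEvent Caspase 3/7 Green signal was imaged; activity fitted bidirectionally against DMSO.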
# [12] = biological target: T1, Thyroid hormone receptor alpha (Rattus norvegicus) + Thyroid hormone receptor beta (Rattus norvegicus) (UniProt P18113+P63059); assay: TOX21_TR_LUC_GH3_Agonist_Followup: Tox21 GH3 Thyroid Hormone Receptor Agonism Luciferase Follow-Up Assay (AID 2283939; active = hit-call score of the fitted dose curve at least 0.9, where 1 is the maximum)
# Procedure, shortened: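 Agonist-mode confirmatory run: 15 concentrations (5 nM to 92 uM final) on GH3 rat pituitary cells, 24 h at 37C/5% CO2, T3 as positive control. Luminescence read with ONE-Glo after 30 min.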
# THRA (gene 7067) = THRA (gene 7067) (UniProt P10827); assay: TOX21_TRA_COA_Agonist_Followup_ratio: Tox21 Thyroid Hormone Receptor alpha Agonism through Coactivator Recruitment Follow-Up Assay, Ratio (AID 2283948)
# Procedure, shortened: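 GST-TRa LBD 2.5 nM + 0.10% BSA + cpd; add fluorescein-SRC-2 200 nM, Tb-anti-GST 2 nM. TR-FRET ex 340, em 520/495 ratio. Norm: DMSO 0%, T3 100%; gain-of-signal fit.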
# THRB (gene 7068) [13] = biological target: THRB (gene 7068) (UniProt P10828); assay: TOX21_TRB_COA_Agonist_Followup_ratio: Tox21 Thyroid Hormone Receptor beta Agonism through Coactivator Recruitment Follow-Up Assay, Ratio (AID 2283963)
# Procedure, shortened: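 First, the GST-fused TRβ ligand-binding domain (5.0 nM) was incubated with test compound in 0.10% BSA. Next, fluorescein-tagged SRC-2 peptide (200 nM) and terbium anti-GST antibody (2 nM) were added. Finally, TR-FRET emission ratios were normalized against DMSO and T3 controls.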
# [14] = biological target: Retinoic acid receptor RXR-alpha (Homo sapiens) (UniProt P19793); assay: TOX21_TR_RXR_BLA_Agonist_Followup_ratio: Tox21 Thyroid Hormone Receptor beta Retinoid X Receptor alpha (RXRa) Agonism Beta-lactamase (BLA) Follow-Up Assay, Ratio (AID 2283968; active = hit-call score of the fitted dose curve at least 0.9, where 1 is the maximum)
# Procedure, shortened: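 Cells were first allowed to attach for 5 h, after which compounds in DMSO were pinned at 11 concentrations and incubated 16 h at 37C. LiveBLAzer CCF4-AM substrate was then added for 2 h at room temperature before reading 460 and 530 nm fluorescence.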
# [15] = biological target: T1, Thyroid hormone receptor alpha (Rattus norvegicus) + Thyroid hormone receptor beta (Rattus norvegicus); assay: TOX21_TR_LUC_GH3_Antagonist_Followup: Tox21 GH3 Thyroid Hormone Receptor Antagonism Luciferase Follow-Up Assay (AID 2283942; active = hit-call score of the fitted dose curve at least 0.9, where 1 is the maximum)
# Procedure, shortened: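 Luminescence read-out (ONE-Glo, 30 min at room temperature) in GH3 reporter cells challenged with 1.0 nM T3 final. Compounds ran at 92 uM to 5nM over 15 concentrations for 24 h; DMSO served as negative control and baseline.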
# THRB (gene 7068) [16] = biological target: THRB (gene 7068) (UniProt P10828); assay: TOX21_TRB_BLA_Antagonist_Followup_ratio: Tox21 Thyroid Hormone Receptor beta Antagonism Beta-lactamase (BLA) Follow-Up Assay, Ratio (AID 2283958; active = hit-call score of the fitted dose curve at least 0.9, where 1 is the maximum)
# Procedure, shortened: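 Cells were plated and allowed to attach for 5 h, then dosed with compounds in DMSO at 11 concentrations for 18 h at 37C. Beta-lactamase reporter activity was measured via CCF4-AM FRET as the 460:530 nm ratio.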
# [17] = TOX21_TRB_BLA_Antagonist_Followup_viability: Viability Assessment in the Tox21 Thyroid Hormone Receptor beta Antagonism Beta-lactamase (BLA) Follow-Up Assay (AID 2283961; active = hit-call score of the fitted dose curve at least 0.9, where 1 is the maximum)
# Procedure, shortened: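 Viability read as CellTiter-Glo ATP luminescence (loss of signal = cytotoxicity) in the same plates as the TRβ-bla readout. TRβ-LBD/GAL4 UAS-bla HEK293T cells were exposed to compounds, 11 concentrations in triplicate, for 18 h at 37C/5% CO2.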
# THRB (gene 7068) [18] = biological target: THRB (gene 7068) (UniProt P10828); assay: TOX21_TRB_COA_Antagonist_Followup_ratio: Tox21 Thyroid Hormone Receptor beta Antagonism through Coactivator Recruitment Follow-Up Assay, Ratio (AID 2283967; active = hit-call score of the fitted dose curve at least 0.9, where 1 is the maximum)
# Procedure, shortened: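 GST-TRb LBD 5.0 nM + 0.10% BSA, compound added; fluorescein-SRC-2 peptide 200 nM, Tb-anti-GST Ab 2 nM. TR-FRET, ex 340 / em 520:495 ratio. Norm: DMSO 0%, T3 100%.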
# [19] = TOX21_TR_RXR_BLA_Antagonist_Followup_viability: Viability Assessment in the Tox21 Thyroid Hormone Receptor beta Retinoid X Receptor alpha (RXRa) Antagonism Beta-lactamase (BLA) Follow-Up Assay (AID 2283979; active = hit-call score of the fitted dose curve at least 0.9, where 1 is the maximum)
# Procedure, shortened: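 RXRa-bla HEK293T cells (2,500/well, phenol red-free DMEM, 2% charcoal-stripped FBS) were attached 5 h, then exposed to compounds at 11 concentrations in triplicate for 16 h at 37C. Viability measured by CellTiter-Glo ATP luminescence, bidirectional fitting versus DMSO.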
# Chain of THRB (gene 7068) (P10828 whole entry, looked up, the tested form may be a part): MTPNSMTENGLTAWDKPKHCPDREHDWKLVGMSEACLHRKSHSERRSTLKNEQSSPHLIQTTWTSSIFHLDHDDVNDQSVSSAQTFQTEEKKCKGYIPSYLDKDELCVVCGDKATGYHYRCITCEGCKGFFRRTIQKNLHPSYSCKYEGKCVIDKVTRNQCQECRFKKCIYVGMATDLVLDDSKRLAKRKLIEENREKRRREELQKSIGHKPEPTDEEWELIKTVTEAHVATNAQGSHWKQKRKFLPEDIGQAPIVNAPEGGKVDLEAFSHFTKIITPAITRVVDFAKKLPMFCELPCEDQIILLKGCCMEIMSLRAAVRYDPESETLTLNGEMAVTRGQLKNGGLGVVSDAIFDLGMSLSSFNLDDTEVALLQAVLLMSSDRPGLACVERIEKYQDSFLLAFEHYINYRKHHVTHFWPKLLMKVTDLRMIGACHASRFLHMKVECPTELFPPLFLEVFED
# Chain of PGR (gene 5241) (P06401 whole entry, looked up): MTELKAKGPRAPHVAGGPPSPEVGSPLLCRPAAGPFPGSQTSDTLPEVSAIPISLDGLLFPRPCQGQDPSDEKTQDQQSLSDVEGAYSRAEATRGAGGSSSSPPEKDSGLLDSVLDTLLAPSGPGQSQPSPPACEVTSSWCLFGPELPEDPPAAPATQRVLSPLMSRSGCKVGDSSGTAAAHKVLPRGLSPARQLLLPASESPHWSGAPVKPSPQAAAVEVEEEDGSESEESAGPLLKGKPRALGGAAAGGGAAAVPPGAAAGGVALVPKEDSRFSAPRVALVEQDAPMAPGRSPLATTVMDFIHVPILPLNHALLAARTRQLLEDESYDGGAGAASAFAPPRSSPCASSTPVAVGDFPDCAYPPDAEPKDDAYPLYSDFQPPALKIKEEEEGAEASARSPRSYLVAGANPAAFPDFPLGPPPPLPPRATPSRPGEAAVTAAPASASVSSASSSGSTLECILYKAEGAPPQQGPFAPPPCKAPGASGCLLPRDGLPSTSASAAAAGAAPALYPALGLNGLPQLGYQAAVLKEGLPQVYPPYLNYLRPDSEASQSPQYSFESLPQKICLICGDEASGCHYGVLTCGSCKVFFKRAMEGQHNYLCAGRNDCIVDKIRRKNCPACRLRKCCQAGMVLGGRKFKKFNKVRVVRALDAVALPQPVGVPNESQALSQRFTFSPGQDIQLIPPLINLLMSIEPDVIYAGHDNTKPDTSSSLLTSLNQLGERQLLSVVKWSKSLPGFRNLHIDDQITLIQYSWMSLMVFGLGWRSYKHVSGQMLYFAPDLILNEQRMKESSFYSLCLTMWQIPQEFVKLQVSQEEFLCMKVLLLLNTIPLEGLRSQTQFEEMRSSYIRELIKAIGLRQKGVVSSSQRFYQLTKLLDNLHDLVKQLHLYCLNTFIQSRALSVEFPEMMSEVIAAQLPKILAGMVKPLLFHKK
# T1 sequence (P63059 whole entry, looked up): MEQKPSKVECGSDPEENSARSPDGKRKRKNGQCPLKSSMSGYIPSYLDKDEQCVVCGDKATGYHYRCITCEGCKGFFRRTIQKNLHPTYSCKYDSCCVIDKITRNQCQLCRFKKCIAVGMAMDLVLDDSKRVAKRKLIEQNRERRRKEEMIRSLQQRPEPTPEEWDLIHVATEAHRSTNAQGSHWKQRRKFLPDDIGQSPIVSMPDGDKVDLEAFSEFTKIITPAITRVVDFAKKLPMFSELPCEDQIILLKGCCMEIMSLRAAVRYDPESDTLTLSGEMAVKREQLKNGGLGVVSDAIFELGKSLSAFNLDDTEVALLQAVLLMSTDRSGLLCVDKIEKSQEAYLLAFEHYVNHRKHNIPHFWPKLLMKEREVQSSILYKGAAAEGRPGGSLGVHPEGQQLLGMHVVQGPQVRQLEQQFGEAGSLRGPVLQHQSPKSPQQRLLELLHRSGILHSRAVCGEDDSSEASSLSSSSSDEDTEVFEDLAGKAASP
# T1 sequence (P18113 whole entry, looked up): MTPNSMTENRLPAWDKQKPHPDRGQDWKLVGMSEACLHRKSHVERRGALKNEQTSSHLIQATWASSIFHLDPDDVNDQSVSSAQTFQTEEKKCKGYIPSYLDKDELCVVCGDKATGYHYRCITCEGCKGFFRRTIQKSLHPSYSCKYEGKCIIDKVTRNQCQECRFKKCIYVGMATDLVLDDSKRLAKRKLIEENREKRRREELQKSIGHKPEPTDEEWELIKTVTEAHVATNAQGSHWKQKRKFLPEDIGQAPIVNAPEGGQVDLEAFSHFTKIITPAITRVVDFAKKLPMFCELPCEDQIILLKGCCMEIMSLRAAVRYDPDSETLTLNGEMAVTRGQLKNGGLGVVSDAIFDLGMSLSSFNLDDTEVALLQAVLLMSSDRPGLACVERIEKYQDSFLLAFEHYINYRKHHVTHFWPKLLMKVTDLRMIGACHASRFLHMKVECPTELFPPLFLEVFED
# Chain of THRA (gene 7067) (P10827 whole entry, looked up, the tested form may be a part): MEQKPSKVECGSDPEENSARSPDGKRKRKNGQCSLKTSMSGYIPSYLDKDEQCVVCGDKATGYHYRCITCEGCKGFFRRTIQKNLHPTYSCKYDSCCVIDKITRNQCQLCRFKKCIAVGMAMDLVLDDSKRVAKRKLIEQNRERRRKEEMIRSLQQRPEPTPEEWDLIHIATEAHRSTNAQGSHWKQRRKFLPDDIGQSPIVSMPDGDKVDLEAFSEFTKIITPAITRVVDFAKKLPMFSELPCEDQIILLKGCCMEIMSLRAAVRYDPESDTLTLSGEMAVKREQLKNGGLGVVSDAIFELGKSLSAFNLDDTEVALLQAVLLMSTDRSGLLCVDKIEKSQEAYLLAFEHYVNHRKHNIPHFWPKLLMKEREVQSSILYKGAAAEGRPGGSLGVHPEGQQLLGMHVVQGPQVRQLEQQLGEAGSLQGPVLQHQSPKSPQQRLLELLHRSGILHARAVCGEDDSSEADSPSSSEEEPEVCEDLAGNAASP
# Chain of Retinoic acid receptor RXR-alpha (Homo sapiens) (P19793 whole entry, looked up): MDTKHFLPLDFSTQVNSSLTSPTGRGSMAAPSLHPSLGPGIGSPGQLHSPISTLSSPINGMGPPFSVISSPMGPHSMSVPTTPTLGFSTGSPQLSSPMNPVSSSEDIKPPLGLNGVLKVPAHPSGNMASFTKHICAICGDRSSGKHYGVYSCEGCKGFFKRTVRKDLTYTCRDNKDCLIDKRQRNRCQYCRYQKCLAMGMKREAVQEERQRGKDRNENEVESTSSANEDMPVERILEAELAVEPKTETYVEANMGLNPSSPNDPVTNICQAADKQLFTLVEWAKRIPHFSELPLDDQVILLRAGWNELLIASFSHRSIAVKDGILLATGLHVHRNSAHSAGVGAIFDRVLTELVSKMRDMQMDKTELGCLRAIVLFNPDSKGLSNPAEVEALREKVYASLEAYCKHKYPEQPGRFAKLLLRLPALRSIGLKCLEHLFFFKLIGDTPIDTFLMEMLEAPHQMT
smiles,measurement,setting,value
CC(=O)[C@@]1(O)CC[C@H]2[C@@H]3CCC4=CC(=O)CC[C@]4(C)[C@H]3CC[C@@]21C,outcome,PGR (gene 5241) [1],inactive
same,outcome,[2],inactive
same,outcome,[3],inactive
same,outcome,PGR (gene 5241) [4],inactive
CC(C)OC(=O)C(C)(C)Oc1ccc(C(=O)c2ccc(Cl)cc2)cc1,outcome,[5],inactive
same,outcome,[6],inactive
same,outcome,[7],inactive
same,outcome,[8],inactive
same,outcome,[9],inactive
same,outcome,[10],inactive
same,outcome,[11],inactive
Cc1c(C)c2c(c(C)c1O)CCC(C)(COc1ccc(CC3SC(=O)NC3=O)cc1)O2 (centres undefined),outcome,[5],inactive
same,outcome,[6],inactive
same,outcome,[7],inactive
same,outcome,[8],inactive
same,outcome,[9],inactive
same,outcome,[10],inactive
same,outcome,[11],inactive
Cc1occc(=O)c1O,outcome,[12],inactive
same,outcome,THRA (gene 7067),inactive
same,outcome,THRB (gene 7068) [13],inactive
same,outcome,[14],inactive
CC(=O)O[C@]1(C(C)=O)CC[C@H]2[C@@H]3C=C(Cl)C4=CC(=O)[C@@H]5C[C@@H]5[C@]4(C)[C@H]3CC[C@@]21C,outcome,[5],inactive
same,outcome,[6],inactive
same,outcome,[7],inactive
same,outcome,[8],inactive
same,outcome,[9],inactive
same,outcome,[10],inactive
same,outcome,[11],inactive
CCN(CC)CCOc1ccc(C(=C(Cl)c2ccccc2)c2ccccc2)cc1,AC50,[5],82.4 µM (active)
same,AC50,[6],65.3 µM (active)
same,AC50,[7],54.8 µM (active)
same,AC50,[8],70 µM (active)
same,AC50,[9],65.8 µM (active)
same,AC50,[10],50.3 µM (active)
same,AC50,[11],81.1 µM (active)
Nc1nc(Cl)nc2c1ncn2[C@H]1C[C@H](O)[C@@H](CO)O1,outcome,[15],inactive
same,outcome,THRB (gene 7068) [16],inactive
same,outcome,[17],inactive
same,outcome,THRB (gene 7068) [18],inactive
same,outcome,[5],inactive
same,outcome,[6],inactive
same,outcome,[7],inactive
same,outcome,[8],inactive
same,outcome,[9],inactive
same,outcome,[19],inactive
same,outcome,[10],inactive
same,outcome,[11],inactive
COC(=O)[C@H]1[C@H]2C[C@@H]3c4[nH]c5cc(OC)ccc5c4CCN3C[C@H]2C[C@@H](OC(=O)c2cc(OC)c(OC)c(OC)c2)[C@@H]1OC,outcome,[5],inactive
same,outcome,[6],inactive
same,outcome,[7],inactive
same,outcome,[8],inactive
same,outcome,[9],inactive
same,outcome,[11],inactive

# — PubChem BioAssay (EPA / NIEHS)
